# What was measured:
# Experiment in all cases: PBM; 200 nM protein, PBS
# Details in all cases: dsDNA, one strand shown
# NKX2-5 [1] = target: NKX2-5 (Homo sapiens, UniProt P52952 125-210, R139K)
# NKX2-5 [2] = target: NKX2-5 (Homo sapiens, UniProt P52952 125-210)
# NKX2-6 = target: T1, NKX2-6 (Homo sapiens, UniProt A6NCS4 118-204, F151L)
# T1 sequence: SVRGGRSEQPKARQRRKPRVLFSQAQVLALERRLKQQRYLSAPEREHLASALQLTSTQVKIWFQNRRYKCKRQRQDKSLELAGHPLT
# PITX2 = PITX2 (Homo sapiens, UniProt Q99697 72-157)
# NKX3-2 [3] = target: NKX3-2 (Homo sapiens, UniProt P78367 192-278, P234S)
# NKX3-2 [4] = target: NKX3-2 (Homo sapiens, UniProt P78367 192-278)
# Chain of NKX3-2 (Homo sapiens, UniProt P78367 192-278) (P78367 192-278): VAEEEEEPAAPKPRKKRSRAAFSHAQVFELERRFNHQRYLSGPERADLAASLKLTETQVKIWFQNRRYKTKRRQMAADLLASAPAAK
# Chain of NKX2-5 (Homo sapiens, UniProt P52952 125-210) (P52952 125-210): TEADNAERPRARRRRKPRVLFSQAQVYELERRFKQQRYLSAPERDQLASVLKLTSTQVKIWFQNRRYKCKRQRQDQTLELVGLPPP
# Chain of NKX2-5 (Homo sapiens, UniProt P52952 125-210, R139K) (P52952 125-210 R139K): as the sequence (P52952 125-210) above, with R15K counted along it
# Chain of NKX3-2 (Homo sapiens, UniProt P78367 192-278, P234S) (P78367 192-278 P234S): as the sequence (P78367 192-278) above, with P43S counted along it
sequence,measurement,setting,value
ATACTCCA,binding signal,NKX2-5 [1],"10.6 upbm affinity estimate (log intensity, higher = more binding, comparable within an allelic series)"
same,binding signal,NKX2-5 [2],"10.4 upbm affinity estimate (log intensity, higher = more binding, comparable within an allelic series)"
AAGTAGGG,binding signal,NKX2-5 [1],"10.9 upbm affinity estimate (log intensity, higher = more binding, comparable within an allelic series)"
same,binding signal,NKX2-5 [2],"10.9 upbm affinity estimate (log intensity, higher = more binding, comparable within an allelic series)"
CAAGTGCC,binding signal,NKX2-5 [1],"12.3 upbm affinity estimate (log intensity, higher = more binding, comparable within an allelic series)"
same,binding signal,NKX2-6,"10.6 upbm affinity estimate (log intensity, higher = more binding, comparable within an allelic series)"
CCGGAGAC,binding signal,NKX2-5 [1],"8.74 upbm affinity estimate (log intensity, higher = more binding, comparable within an allelic series)"
same,binding signal,NKX2-5 [2],"8.76 upbm affinity estimate (log intensity, higher = more binding, comparable within an allelic series)"
CCCGAGGC,binding signal,NKX2-5 [1],"9.04 upbm affinity estimate (log intensity, higher = more binding, comparable within an allelic series)"
same,binding signal,PITX2,"8.01 upbm affinity estimate (log intensity, higher = more binding, comparable within an allelic series)"
same,binding signal,NKX3-2 [3],"10.3 upbm affinity estimate (log intensity, higher = more binding, comparable within an allelic series)"
same,binding signal,NKX2-5 [2],"9.06 upbm affinity estimate (log intensity, higher = more binding, comparable within an allelic series)"
same,binding signal,NKX3-2 [4],"10.4 upbm affinity estimate (log intensity, higher = more binding, comparable within an allelic series)"
TATGAAGA,binding signal,NKX2-5 [1],"10.8 upbm affinity estimate (log intensity, higher = more binding, comparable within an allelic series)"
same,binding signal,NKX2-5 [2],"10.7 upbm affinity estimate (log intensity, higher = more binding, comparable within an allelic series)"
ACACTCTG,binding signal,NKX2-5 [1],"10.6 upbm affinity estimate (log intensity, higher = more binding, comparable within an allelic series)"
same,binding signal,NKX2-5 [2],"10.5 upbm affinity estimate (log intensity, higher = more binding, comparable within an allelic series)"
CTAGTACA,binding signal,NKX2-5 [1],"10.5 upbm affinity estimate (log intensity, higher = more binding, comparable within an allelic series)"
same,binding signal,NKX2-5 [2],"10.6 upbm affinity estimate (log intensity, higher = more binding, comparable within an allelic series)"
ACCAAACC,binding signal,NKX2-5 [1],"8.82 upbm affinity estimate (log intensity, higher = more binding, comparable within an allelic series)"
same,binding signal,NKX2-5 [2],"8.9 upbm affinity estimate (log intensity, higher = more binding, comparable within an allelic series)"
CCTGGGCA,binding signal,NKX2-5 [1],"8.92 upbm affinity estimate (log intensity, higher = more binding, comparable within an allelic series)"
same,binding signal,NKX2-5 [2],"9.12 upbm affinity estimate (log intensity, higher = more binding, comparable within an allelic series)"
CGGTTTGC,binding signal,NKX2-5 [1],"8.63 upbm affinity estimate (log intensity, higher = more binding, comparable within an allelic series)"
same,binding signal,NKX2-5 [2],"8.59 upbm affinity estimate (log intensity, higher = more binding, comparable within an allelic series)"
CCAACGCA,binding signal,NKX2-5 [1],"8.88 upbm affinity estimate (log intensity, higher = more binding, comparable within an allelic series)"
same,binding signal,NKX2-5 [2],"8.96 upbm affinity estimate (log intensity, higher = more binding, comparable within an allelic series)"
AGACCGCG,binding signal,NKX2-5 [1],"8.9 upbm affinity estimate (log intensity, higher = more binding, comparable within an allelic series)"
same,binding signal,NKX2-5 [2],"8.83 upbm affinity estimate (log intensity, higher = more binding, comparable within an allelic series)"
ACCGGAGC,binding signal,NKX2-5 [1],"8.8 upbm affinity estimate (log intensity, higher = more binding, comparable within an allelic series)"
same,binding signal,NKX2-5 [2],"8.81 upbm affinity estimate (log intensity, higher = more binding, comparable within an allelic series)"
CACTGCCG,binding signal,NKX2-5 [1],"9 upbm affinity estimate (log intensity, higher = more binding, comparable within an allelic series)"
same,binding signal,NKX2-5 [2],"8.89 upbm affinity estimate (log intensity, higher = more binding, comparable within an allelic series)"
CCCCAACG,binding signal,NKX2-5 [1],"8.6 upbm affinity estimate (log intensity, higher = more binding, comparable within an allelic series)"
same,binding signal,NKX2-5 [2],"8.67 upbm affinity estimate (log intensity, higher = more binding, comparable within an allelic series)"
CGGCGTAC,binding signal,NKX2-5 [1],"8.9 upbm affinity estimate (log intensity, higher = more binding, comparable within an allelic series)"
same,binding signal,NKX2-5 [2],"8.89 upbm affinity estimate (log intensity, higher = more binding, comparable within an allelic series)"
ACGGTCCA,binding signal,NKX2-5 [1],"8.85 upbm affinity estimate (log intensity, higher = more binding, comparable within an allelic series)"
same,binding signal,NKX3-2 [3],"10.5 upbm affinity estimate (log intensity, higher = more binding, comparable within an allelic series)"
same,binding signal,NKX2-5 [2],"8.85 upbm affinity estimate (log intensity, higher = more binding, comparable within an allelic series)"
same,binding signal,NKX3-2 [4],"10.5 upbm affinity estimate (log intensity, higher = more binding, comparable within an allelic series)"
CAGTTGGC,binding signal,NKX2-5 [1],"8.87 upbm affinity estimate (log intensity, higher = more binding, comparable within an allelic series)"
same,binding signal,NKX2-5 [2],"8.7 upbm affinity estimate (log intensity, higher = more binding, comparable within an allelic series)"
ACGTCCCG,binding signal,NKX2-5 [1],"8.76 upbm affinity estimate (log intensity, higher = more binding, comparable within an allelic series)"
same,binding signal,NKX2-5 [2],"8.79 upbm affinity estimate (log intensity, higher = more binding, comparable within an allelic series)"
CTGATCAG,binding signal,NKX2-5 [1],"8.97 upbm affinity estimate (log intensity, higher = more binding, comparable within an allelic series)"
same,binding signal,NKX2-5 [2],"8.87 upbm affinity estimate (log intensity, higher = more binding, comparable within an allelic series)"
ACTGGCCC,binding signal,NKX2-5 [1],"8.91 upbm affinity estimate (log intensity, higher = more binding, comparable within an allelic series)"
same,binding signal,NKX2-5 [2],"8.87 upbm affinity estimate (log intensity, higher = more binding, comparable within an allelic series)"
CACTAAGC,binding signal,NKX2-5 [1],"10.7 upbm affinity estimate (log intensity, higher = more binding, comparable within an allelic series)"
same,binding signal,NKX2-5 [2],"10.6 upbm affinity estimate (log intensity, higher = more binding, comparable within an allelic series)"
GATGAGTA,binding signal,NKX2-5 [1],"11 upbm affinity estimate (log intensity, higher = more binding, comparable within an allelic series)"
same,binding signal,NKX2-5 [2],"10.9 upbm affinity estimate (log intensity, higher = more binding, comparable within an allelic series)"
AATAGTCT,binding signal,NKX2-5 [1],"10.6 upbm affinity estimate (log intensity, higher = more binding, comparable within an allelic series)"
same,binding signal,NKX2-5 [2],"10.7 upbm affinity estimate (log intensity, higher = more binding, comparable within an allelic series)"
AAAGTGCC,binding signal,NKX2-5 [1],"11.6 upbm affinity estimate (log intensity, higher = more binding, comparable within an allelic series)"
same,binding signal,NKX2-5 [2],"11.7 upbm affinity estimate (log intensity, higher = more binding, comparable within an allelic series)"
CTCATAAG,binding signal,NKX2-5 [1],"10.8 upbm affinity estimate (log intensity, higher = more binding, comparable within an allelic series)"
same,binding signal,NKX2-5 [2],"10.9 upbm affinity estimate (log intensity, higher = more binding, comparable within an allelic series)"
GCCCTCTA,binding signal,NKX2-5 [1],"10.4 upbm affinity estimate (log intensity, higher = more binding, comparable within an allelic series)"
same,binding signal,NKX2-5 [2],"10.5 upbm affinity estimate (log intensity, higher = more binding, comparable within an allelic series)"
ACAGCGCC,binding signal,NKX2-5 [1],"8.89 upbm affinity estimate (log intensity, higher = more binding, comparable within an allelic series)"
same,binding signal,NKX2-5 [2],"8.85 upbm affinity estimate (log intensity, higher = more binding, comparable within an allelic series)"
CTCTTATC,binding signal,NKX2-5 [1],"11.5 upbm affinity estimate (log intensity, higher = more binding, comparable within an allelic series)"
same,binding signal,NKX2-5 [2],"11.4 upbm affinity estimate (log intensity, higher = more binding, comparable within an allelic series)"
AGCCACTC,binding signal,NKX2-5 [1],"11.6 upbm affinity estimate (log intensity, higher = more binding, comparable within an allelic series)"
same,binding signal,NKX2-5 [2],"11.5 upbm affinity estimate (log intensity, higher = more binding, comparable within an allelic series)"
GGCTCTTA,binding signal,NKX2-5 [1],"11.7 upbm affinity estimate (log intensity, higher = more binding, comparable within an allelic series)"
same,binding signal,NKX2-5 [2],"11.6 upbm affinity estimate (log intensity, higher = more binding, comparable within an allelic series)"
CCTGGCAG,binding signal,NKX2-5 [1],"8.78 upbm affinity estimate (log intensity, higher = more binding, comparable within an allelic series)"
same,binding signal,NKX2-5 [2],"8.78 upbm affinity estimate (log intensity, higher = more binding, comparable within an allelic series)"
CGGGTGGC,binding signal,NKX2-5 [1],"8.45 upbm affinity estimate (log intensity, higher = more binding, comparable within an allelic series)"
same,binding signal,NKX2-5 [2],"8.57 upbm affinity estimate (log intensity, higher = more binding, comparable within an allelic series)"
ATAAGATG,binding signal,NKX2-5 [1],"10.5 upbm affinity estimate (log intensity, higher = more binding, comparable within an allelic series)"
same,binding signal,NKX2-5 [2],"10.6 upbm affinity estimate (log intensity, higher = more binding, comparable within an allelic series)"

# — publication PMC11006913
